# Experimental data reported in ChEMBL document CHEMBL3988442, “University of Dundee, Small-Polar-MMV Screening Library” (2021).
# The campaign covered roughly 48,000 compounds. About 13,000 (27%) showed an effect of 50% or more. The list shows a part of the results.
# Test system: Wolbachia pipientis
# Experiment: Anti-Wolbachia Cell-Based Screen
# Assay type: functional
# Parameters: scale not given: in the data most compounds retested in dose-response had high values
# Settings: 5 µM
row,Compound,Percent Effect
1,CCC(O)CN1CCN(C(=O)Cc2c(C)nc(C)[nH]c2=O)CC1 (stereo not drawn),-7.478%
2,Cc1oncc1C(=O)N[C@@H]1CN(CC2CC2)C[C@@H]2CCCO[C@@H]21.O=C(O)C(F)(F)F,91.11%
3,O=C(Cc1cccs1)N1C[C@@H]2OCCN(CC3CCCC3)[C@@H]2C1.O=C(O)C(F)(F)F,-11.83%
4,Cl.O=C(C1CC1)N1CC2(CCNCC2)C1,-2.925%
5,CC(Cc1ccccc1Br)NC(=O)CCS(C)(=O)=O (stereo not drawn),11.71%
6,O=C(O)C(F)(F)F.O=C(O)C(F)(F)F.c1cnc(N2CCO[C@H]3CN(CC4CCOCC4)C[C@H]32)nc1,110.6%
7,FC(F)(F)c1cc(-c2cccs2)nc(N2CCN3CCCC3C2)n1 (stereo not drawn),58.5%
8,O=C(Cc1ccsc1)N1C[C@@H]2OCCN(CC3CC3)[C@@H]2C1.O=C(O)C(F)(F)F,-8.837%
9,Cn1cc(CN2C[C@@H]3OCCN(c4ncccn4)[C@@H]3C2)cn1.O=C(O)C(F)(F)F.O=C(O)C(F)(F)F,9.697%
10,CN(C)C(=O)CN1CC=C(c2cnn(Cc3ccccc3)c2)CC1,99.64%
11,CN1CCN2C(=O)N(c3ccccc3)C[C@H]2C1,3.165%
12,CN1[C@@H](C(=O)NCC2CC2)C[C@@H]2CN(c3ncccn3)C[C@@H]21,-3.694%
13,COCCN1CCC2(C1)CN(c1ncccn1)C2.O=C(O)C(F)(F)F,-10.62%
14,O=C1[C@@H]2CCN(C3CCC3)C[C@@H]2OCCN1Cc1ccncc1,-0.008003%
15,Fc1cnc(N2CCO[C@H]3CN(CC4CCC4)C[C@H]32)nc1,-20.13%
16,Cc1cccc(CO[C@@H]2CC[C@H]3[C@H]2OCCN3Cc2nccs2)n1.O=C(O)C(F)(F)F.O=C(O)C(F)(F)F,-8.72%
17,O=C(CC1CC1)N[C@@H]1CN(Cc2cccnc2)C[C@@H]2CCCO[C@@H]21.O=C(O)C(F)(F)F.O=C(O)C(F)(F)F,-3.357%
18,O=C(O)C(F)(F)F.O=C(O)C(F)(F)F.c1cnc(N2CCO[C@H]3CN(Cc4ccsc4)C[C@H]32)nc1,14.83%
19,O=C(O)C(F)(F)F.O=C(O)[C@]12CCCN(C3CCOC3)C[C@H]1CN(c1ncccn1)C2 (stereo partly drawn),103.8%
20,Cc1cnc(N2CCOC3(CCCN(C)C3)C2)nc1.O=C(O)C(F)(F)F (stereo not drawn),-2.261%
21,O=C(Cc1ccncc1)N1C[C@H]2CC[C@@H]1CN(Cc1cccnc1)C2,-14.3%
22,COc1cc(C2(C(=O)NCCn3ccnc3)CCCC2)ccc1C,17.74%
23,Cn1ccnc1NC[C@@H]1CCC[C@@H]2CN(Cc3cccnc3)C[C@@H]21.O=C(O)C(F)(F)F,109.4%
24,CC(C)(C)n1cc(C(=O)O)c(-c2ccc(F)cc2F)n1,0.2477%
25,CCC(O)CN1CCN(C(=O)Cc2ccc(OC)cc2OC)CC1 (stereo not drawn),102.8%
26,CCN(CC)CCN1CCO[C@H]2[C@@H](OCc3ccncc3)CC[C@@H]21.O=C(O)C(F)(F)F.O=C(O)C(F)(F)F.O=C(O)C(F)(F)F,3.809%
27,COc1ccc(CC(=O)N2CCN(Cc3ccco3)C[C@@H]2C)cc1,137.5%

row,Compound,Percent Effect
1,CC(C)(C)n1cc(C2=CCN(CCc3ccccc3)CC2)cn1,-9.314%
2,CN1CCC2(Cc3ccccc3NC2=O)C1 (stereo not drawn),-15.76%
3,Fc1cnc(N2CCC3(CC2)CN(Cc2cccs2)CCO3)nc1.O=C(O)C(F)(F)F.O=C(O)C(F)(F)F,98.63%
4,CCOC(=O)CN1C[C@@H]2OCCN(c3ncc(F)cn3)[C@@H]2C1,86.46%
5,CC(C)(C)NC(=O)CNc1ccc(C#N)c(C(F)(F)F)c1,3.351%
6,CN1CCCC(Cc2cncc(Br)c2)CC1 (stereo not drawn),-8.172%
7,CO[C@H]1COCCN(Cc2c[nH]c3ccccc23)C1,-3.317%
8,CCN1CCN(C(=O)COc2ccc(CN(C)S(C)(=O)=O)cc2)CC1,-1.123%
9,CN1CCC(N2CCN3C(=O)NC[C@H]3C2)CC1,-3.981%
10,CN(CC1Cc2ccccc2CN1C)C(=O)Cc1cccs1 (stereo not drawn),4.108%
11,O=C(O)C(F)(F)F.c1cnc(N2CCOCC3(CN(Cc4nccs4)CCO3)C2)nc1 (stereo not drawn),8.217%
12,O=C(CC1CC1)N[C@@H]1CN(Cc2ccncc2)C[C@@H]2CCCO[C@@H]21.O=C(O)C(F)(F)F.O=C(O)C(F)(F)F,-9.965%
13,CN(C)[C@@H]1CN(C(=O)COc2cccc(F)c2)C[C@H]1O,81.08%
14,O=C1OCCC1N1CCN(C(=O)Cc2c[nH]c3ccccc23)CC1 (stereo not drawn),5.817%
15,O=C(O)C(F)(F)F.O=C(O)C(F)(F)F.O=C(O)C(F)(F)F.c1cc(CN2CCO[C@H]3[C@H](OCCN4CCCC4)CC[C@@H]32)ccn1,104.9%
16,O=C(O)C(F)(F)F.c1cnc(NC[C@@H]2CCC[C@@H]3CN(Cc4cc[nH]n4)C[C@@H]32)nc1,-8.539%
17,Cc1nc(N2C[C@H]3CNC[C@H]3C2)c2sccc2n1,3.045%
18,Cc1ccc(N2C[C@@H]3CN(Cc4csc(C)n4)CCO[C@@H]3C2)nn1.O=C(O)C(F)(F)F.O=C(O)C(F)(F)F,2.819%
19,Cc1cnc(N2CCC[C@@H]3CN(CC(=O)N(C)C)C[C@@H]32)nc1.O=C(O)C(F)(F)F.O=C(O)C(F)(F)F,-0.2022%
20,O=C(O)C(F)(F)F.O=C(O)C(F)(F)F.O=C1CC2(CCN(Cc3ccccn3)C2)CN1c1cccnc1 (stereo not drawn),1.703%
21,CCOCC(O)CN1CCN(C(=O)Cc2ccc(C)nc2)CC1 (stereo not drawn),-10.97%
22,COCC(=O)N1C[C@@H]2OCCN(Cc3c(C)noc3C)[C@@H]2C1,-12.28%
23,O=C(N1CCCC1)N1C[C@H]2CC[C@@H]1CN(Cc1ccncc1)C2,3.012%
24,CCCc1nnc2sc(C3CCN(CC)CC3)nn12,103.4%
25,Cc1cc(N2CCN3CCCCC3C2)n2nc(C)c(C)c2n1 (stereo not drawn),11.68%
26,C/C(=C\c1ccco1)CN(C)C(C)Cc1ccccn1 (stereo not drawn),-10.17%
